Source: PubChem BioAssay (NCATS)
Records with an inconclusive call do not appear. Active and inactive are the calls of the source. Unless noted, the call rests on the fitted dose curve; in most records, active means well fitted curve in the direction sought with a large enough effect; inconclusive means small, poorly fitted or top-dose-only effect, or another doubt; inactive means no such curve, though single readings can be large; an effect the other way counts as inactive or inconclusive.

Experiments:
[1] = qHTS assay to identify small molecule inhibitors of chordoma cells - UCH-1 (AID 1259355); further: on the % scale 0 is the no-effect control and ±100 the full control effect; nearly all actives have a fitted effect of over 55% in size
How it was run: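 800 cells/well, overnight attach; compounds pinned at 15 concs, then auranofin/camptothecin/doxorubicin/rubitecan/topotecan combo added; 48hr 37 C, 5% CO2; CellTiter-Glo, 30min RT, luminescence.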

[2] = qHTS assay to identify small molecule inhibitors of chordoma cells - UCH-2 (AID 1259356); further: series mostly up to about 46 µM; on the % scale 0 is the no-effect control and ±100 the full control effect
[3] = P-glycoprotein substrates identified in KB-8-5-11 adenocarcinoma cell line, qHTS therapeutic library screen (AID 1346987); further: nearly all actives have a fitted effect of over 65% in size
How it was run: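 Compounds are pinned in dose-response onto KB-8-5-11 cells (500 cells/well, colchicine-free medium) and left 72 h at 37 degree C. CellTiter-Glo luminescence then yields AC50 values.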

[4] = NS1 protein of Zika virus - qHTS assay to identify small molecule inhibitors in human HEK 293 cells (AID 1347053);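 further: series mostly up to about 46 µM; plate controls were infected untreated cells for no effect and uninfected cells for full effect; nearly all actives have a fitted effect of over 55% in size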
How it was run: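 In this cell-based screen, HEK 293 cultures received compound for one hour before Zika MR766 at MOI = 0.5. NS1 was quantified 24 hours later by TR-FRET, normalized to virus-free wells and infected wells.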

[5] = qHTS of pediatric cancer cell lines to identify multiple opportunities for drug repurposing: Primary screen for TC32 cells (AID 1347089); further: on the % scale 0 is the no-effect control and ±100 the full control effect; nearly all actives have a fitted effect of over 60% in size
How it was run: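 TC32 cells, 500-1,000/well in growth medium, compound-treated 48 h at 37 °C; viability from CellTiter-Glo luminescence. Primary screen: MIPE 11-point (0.78 nM–46 µM final), NPC 8-point (0.59 nM–46 µM final); confirmatory at 11-point dilutions.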

[6] = qHTS of pediatric cancer cell lines to identify multiple opportunities for drug repurposing: Primary screen for DAOY cells (AID 1347090);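 further: series mostly up to about 46 µM; plate controls were DMSO for no effect and bortezomib for full effect; nearly all actives have a fitted effect of over 55% in size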
How it was run: (§1)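 Cell viability, CellTiter-Glo luminescence; 500-1,000 cells/well, 8- or 11-point titration, 48 h compound exposure at 37 degrees C, 5% CO2. Controls: DMSO neutral, bortezomib 2.3 µM final as positive.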

[7] = qHTS of pediatric cancer cell lines to identify multiple opportunities for drug repurposing: Primary screen for SJ-GBM2 cells (AID 1347091);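 further: plate controls were DMSO neutral control for no effect and bortezomib for full effect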
How it was run: as §1

[8] = target: T1, Tyrosine-protein phosphatase non-receptor type substrate 1 (Homo sapiens) + Leukocyte surface antigen CD47 (Homo sapiens) (UniProt P78324+Q08722); assay: CD47-SIRPalpha protein protein interaction - LANCE assay qHTS validation (AID 1347057; active means well fitted curve in the direction sought with a large enough effect in the signal ratio, with a control signal flat, not every such curve was filed as active; the % refers to the signal ratio; further: series mostly up to about 38 µM; 0% is about no effect)
T1 sequence (P78324 whole entry, looked up, the tested form may be a part): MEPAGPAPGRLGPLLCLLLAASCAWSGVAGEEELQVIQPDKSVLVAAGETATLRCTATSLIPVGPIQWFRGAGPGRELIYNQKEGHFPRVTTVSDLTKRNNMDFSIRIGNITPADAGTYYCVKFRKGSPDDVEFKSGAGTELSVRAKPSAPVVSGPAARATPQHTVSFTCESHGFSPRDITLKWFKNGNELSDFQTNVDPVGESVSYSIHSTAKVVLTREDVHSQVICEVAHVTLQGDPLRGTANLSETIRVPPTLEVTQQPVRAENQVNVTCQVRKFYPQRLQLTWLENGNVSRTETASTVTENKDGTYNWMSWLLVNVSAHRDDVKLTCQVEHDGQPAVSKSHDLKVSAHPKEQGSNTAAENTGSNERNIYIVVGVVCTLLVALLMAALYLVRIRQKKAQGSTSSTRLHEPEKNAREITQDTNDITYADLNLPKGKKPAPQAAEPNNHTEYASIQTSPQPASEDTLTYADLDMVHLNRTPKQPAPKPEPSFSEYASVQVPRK
T1 sequence (Q08722 whole entry, looked up, the tested form may be a part): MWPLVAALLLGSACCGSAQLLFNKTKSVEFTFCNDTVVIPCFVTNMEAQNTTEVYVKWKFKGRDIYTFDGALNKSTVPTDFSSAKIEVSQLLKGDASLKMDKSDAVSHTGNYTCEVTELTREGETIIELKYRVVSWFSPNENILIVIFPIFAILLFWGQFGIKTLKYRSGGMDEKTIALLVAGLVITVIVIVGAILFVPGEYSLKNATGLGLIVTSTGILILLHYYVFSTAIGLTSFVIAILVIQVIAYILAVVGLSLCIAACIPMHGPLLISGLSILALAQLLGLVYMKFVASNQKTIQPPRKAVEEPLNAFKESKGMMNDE
How it was run: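 Inhibition of soluble CD47/SIRPalpha ectodomain association by titrated compounds, measured as 665/615 nm time-resolved FRET ratio after sequential 30 min room-temperature incubations.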

[9] = target: T1, Tyrosine-protein phosphatase non-receptor type substrate 1 (Homo sapiens) + Leukocyte surface antigen CD47 (Homo sapiens); assay: CD47-SIRPalpha protein protein interaction - HTRF assay qHTS validation (AID 1347058; active means well fitted curve in the direction sought with a large enough effect in the signal ratio, not every such curve was filed as active; the % refers to the signal ratio; further: series mostly up to about 38 µM; 0% is about no effect)
How it was run: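 Soluble extracellular domains (6His-CD47, Avi-tag-biotinylated SIRPalpha) in PBS pH 7.4 with 0.05% IGEPAL CA-630. Compounds were preincubated 30 min at RT with CD47 and anti-His-Eu, then SIRPalpha and SAV-XL665 were added. TR-FRET 665/615 ratio.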

[10] = target: T1, Tyrosine-protein phosphatase non-receptor type substrate 1 (Homo sapiens) + Leukocyte surface antigen CD47 (Homo sapiens); assay: CD47-SIRPalpha protein protein interaction - Alpha assay qHTS validation (AID 1347059);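 further: bead proximity luminescence from CD47 binding SIRPalpha after compound preincubation with SIRPalpha; on the % scale 0 is the no-effect control and ±100 the full control effect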
How it was run: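 AlphaScreen signal between CD47-His (12.5 nM) and biotin-SIRPalpha (25 nM) soluble extracellular domains, bead-captured via Ni-NTA and streptavidin. Compounds, in 7-point titrations, met SIRPalpha 30 min before CD47; PBS pH 7.4 with 0.05% IGEPAL.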

C[C@H](N)[C@H](O)c1cccc(O)c1
inactive: Potency [1] | outcome [2] | Potency [3] | Potency [4] | Potency [5] | Potency [6] | Potency [7]

OC[C@H]1O[C@@H](O[C@@H]2[C@@H](CO)O[C@](O)(CO)[C@H]2O)[C@H](O)[C@@H](O)[C@H]1O
inactive: Potency [1] | outcome [2] | Potency [3] | Potency [4] | Potency [5] | Potency [6] | Potency [7]

COc1ccc(S(=O)(=O)Nc2nnc(CC(C)C)s2)cc1
inactive: Potency [1] | outcome [2] | Potency [3] | Potency [4] | Potency [5] | Potency [6] | Potency [7]

Nc1ccc(S(=O)(=O)Nc2ccccc2)cc1
inactive: Potency [1] | outcome [2] | Potency [3] | Potency [4] | Potency [5] | Potency [6] | Potency [7]

Cc1cc(O)cc2c1O[C@](C)(CCC[C@H](C)CCC[C@H](C)CCCC(C)C)CC2
inactive: Potency [1] | outcome [2] | Potency [3] | Potency [4] | Potency [5] | Potency [6] | Potency [7]

CCC(=O)c1ccc(O)cc1
inactive: Potency [1] | outcome [2] | Potency [3] | Potency [4] | Potency [5] | Potency [6] | Potency [7]

NCC(=O)CCC(=O)O
inactive: Potency [1] | outcome [2] | Potency [3] | Potency [4] | Potency [5] | Potency [6] | Potency [7]

O=C(O)COc1nn(Cc2ccccc2)c2ccccc12
inactive: Potency [1] | outcome [2] | Potency [3] | Potency [4] | Potency [5] | Potency [6] | Potency [7]

NS(=O)(=O)c1cc2c(cc1C(F)(F)F)NC(Cc1ccccc1)NS2(=O)=O (stereo unspecified)
inactive: Potency [1] | outcome [2] | Potency [3] | Potency [4] | Potency [5] | Potency [6] | Potency [7]

CCOC(CN1CCN(CC(C)C(=O)c2ccccc2)CC1)c1ccccc1 (stereo unspecified)
inactive: Potency [1] | outcome [2] | Potency [3] | Potency [4] | Potency [5] | Potency [6] | Potency [7]

CCCCCCCCCCCCOS(=O)(=O)O
inactive: Potency [1] | outcome [2] | Potency [3] | Potency [4] | Potency [5] | Potency [6] | Potency [7]

CC(=O)NC(Cc1ccccc1)C(=O)O (stereo unspecified)
inactive: Potency [1] | outcome [2] | Potency [3] | Potency [4] | Potency [5] | Potency [6] | Potency [7]

O=C(O)c1ccccn1
inactive: Potency [1] | outcome [2] | Potency [3] | Potency [4] | Potency [5] | Potency [6] | Potency [7]

CN1CCOC(c2ccccc2)c2ccccc2C1 (stereo unspecified)
inactive: Potency [1] | outcome [2] | Potency [3] | Potency [4] | Potency [5] | Potency [6] | Potency [7]

COc1cc2[nH]c(=O)[nH]c(=O)c2cc1OC
inactive: Potency [1] | outcome [2] | Potency [3] | Potency [4] | Potency [5] | Potency [6] | Potency [7]

O=S(=O)(O)c1cc(I)c(O)c2ncccc12
inactive: Potency [1] | outcome [2] | Potency [3] | Potency [4] | Potency [5] | Potency [6] | Potency [7]

O=C(O)CN1C(=O)c2cccc3cccc(c23)C1=O
inactive: Potency [1] | outcome [2] | Potency [3] | Potency [4] | Potency [5] | Potency [6] | Potency [7]

Cc1ncc(COP(=O)(O)O)c(C=O)c1O
inactive: Potency [1] | outcome [2] | Potency [3] | Potency [4] | Potency [5] | Potency [6] | Potency [7]

COc1ccc2cc1Oc1cc3c(cc1OC)CC[N+](C)(C)[C@H]3Cc1ccc(cc1)Oc1c(OC)c(OC)cc3c1[C@@H](C2)[N+](C)(C)CC3
inactive: Potency [1] | outcome [2] | Potency [3] | Potency [4] | Potency [5] | Potency [6] | Potency [7]

NC(=O)NNc1ccccc1
inactive: Potency [1] | outcome [2] | Potency [3] | Potency [4] | Potency [6] | Potency [7]

O=C1NC(=O)[C@@]2(CCOc3ccc(F)cc32)N1
inactive: Potency [1] | outcome [2] | Potency [4] | outcome [8] | outcome [9] | outcome [10] | Potency [5] | Potency [6] | Potency [7]

N[C@H]1C(O)O[C@H](CO)[C@@H](O)[C@@H]1O (stereo partly specified)
inactive: Potency [1] | outcome [2] | Potency [3] | Potency [4] | Potency [6] | Potency [7]

N[C@H](C(=O)O)c1ccc(O)cc1
inactive: Potency [1] | outcome [2] | Potency [4] | Potency [5] | Potency [6] | Potency [7]

C[C@@H]1CC[C@@]2(OC1)O[C@H]1C[C@H]3[C@@H]4CC[C@H]5C[C@@H](O)CC[C@]5(C)[C@H]4CC(=O)[C@]3(C)[C@H]1[C@@H]2C
inactive: Potency [1] | outcome [2] | Potency [3] | activity change, negative = inhibition [4] -2.82% [at 4.81 µM] | activity change, negative = cytotoxic [6] 10.7% [at 4.84 µM] | activity change, negative = cytotoxic [7] 26.5% [at 4.84 µM]

NC(CSCC(=O)O)C(=O)O (stereo unspecified)
inactive: Potency [1] | outcome [2] | Potency [4] | Potency [5] | Potency [6] | Potency [7]

OCC(CO)N[C@H]1C[C@](O)(CO)[C@@H](O)[C@H](O)[C@H]1O
inactive: Potency [1] | outcome [2] | Potency [3] | Potency [4] | Potency [6] | Potency [7]

CC(O)CN(CCN(CC(C)O)CC(C)O)CC(C)O (stereo unspecified)
inactive: Potency [1] | outcome [2] | Potency [3] | Potency [4] | Potency [6] | Potency [7]

CC1(C)[C@@H]2CC[C@@]1(C)C(=O)C2
inactive: Potency [1] | outcome [2] | Potency [3] | Potency [4] | Potency [6] | Potency [7]

CC1(C)S[C@@H]2[C@H](NC(=O)Cc3ccccc3)C(=O)N2[C@H]1C(=O)O (tested in a mixture with another compound)
inactive: Potency [1] | outcome [2] | Potency [4] | Potency [5] | Potency [6] | Potency [7]
